Reference: ChEMBL document CHEMBL3988442, “University of Dundee, Small-Polar-MMV Screening Library” (2021)

These molecules were tested against AMP-activated protein kinase, AMPK (Homo sapiens) (UniProt P54646+O43741+P54619+Q9UGJ0+Q9Y478+Q13131+Q9UGI9) (assay: AMP-dependent Kinase enzyme assay. An in vitro enzyme assay that detects ADP turnover that is directly proportional to AMPK activity. This uses naive AMPK that is activated during the assay with MK-8722). Conditions: 30 µM.
Type: functional
Design: scale not given: direction of the effect not stated beside the values
In the case of Cc1cccc2cc(CNCCCN3CCOCC3)c(=O)[nH]c12, the Percent Effect was -2.19%. CC(C)N(C)C(=O)C1=NOC2(CCN(C(=O)c3ccncc3)C2)C1 (stereo not given) showed a Percent Effect of -0.462%. In the case of Cc1cnn(CC(C)NCc2ccc(-n3cccn3)cc2)c1 (stereo not given), the Percent Effect was 2.55%. Work on Cc1nc(C)n(C2CCCN(C(=O)Cc3cccnc3)C2)n1 (stereo not given) yielded a Percent Effect of 2.37%. Work on CN(C)C(=O)CN1CCCCC1c1nc(N)ncc1-c1cccc(F)c1 (stereo not given) yielded a Percent Effect of 1.75%. O=C(C1CC1)N1CCN(Cc2coc(-c3ccc(Cl)cc3)n2)CC1 was tested, and the Percent Effect was 1.6%. CN(CCNC(=O)N1CCN(Cc2ccon2)CC1)C1CCCC1 showed a Percent Effect of 3.19%. For c1csc(N2CCCN(Cc3nc(C4CC4)no3)CC2)n1, the Percent Effect was -4.1%. N#Cc1ccc(C(=O)N2CC[C@H]3[C@@H]2CCC(=O)N3c2cccnc2)cc1 showed a Percent Effect of 3.21%. For Cc1nn(C)c(C)c1C1CCCN1C(=O)c1ccc(Cl)o1 (stereo not given), the Percent Effect was 0.29%. Molecule Cc1nccn1-c1cc(CNC(=O)c2ccccn2)ccn1 has a Percent Effect of 4.31%. O=C1COc2c(cccc2C(=O)N2CCCCC2Cn2cccn2)N1 (stereo not given) was tested, and the Percent Effect was 2.71%. Cc1cc(C)n(CC2CCCN2CC(=O)N(C)C)n1 (stereo not given) gave a Percent Effect of -5.85%. In the case of CC(C)(C)C(=O)NCCc1ccn(-c2ccccc2)n1, the Percent Effect was 0.882%. In the case of CC(C)C(NC(=O)NCCNc1ccccn1)c1cccs1 (stereo not given), the Percent Effect was -14.7%. For Cc1ccc(CN2CCCC3(COCCN(Cc4c[nH]nn4)C3)C2)o1 (stereo not given), the Percent Effect was 3.3%. CCNC(c1ccc(OC)cc1)c1cccnc1 (stereo not given) showed a Percent Effect of 5.52%. In the case of CCN(CC1CCCO1)C(=O)Nc1cc(OC)c(OC)cc1C (stereo not given), the Percent Effect was -14.4%. Work on Cc1cc(C2CCCN2C(=O)c2cc3c(s2)CCC3)on1 (stereo not given) yielded a Percent Effect of 2.83%. In the case of COc1ccccc1[C@@H]1CN(C(=O)c2csc(C)n2)C[C@H]1C(=O)O, the Percent Effect was -3.07%. CCc1ccc(CN2CCC3(CC2)CC(N2CCN(C)CC2)CO3)cc1 (stereo not given) was tested, and the Percent Effect was 7.52%. With Cc1ccc(C(=O)NC(C)CN2CCCC2=O)c(=O)[nH]1 (stereo not given) the Percent Effect was -5.61%. In the case of CCc1nnc2n1CCN(C(=O)c1cc3ccc(F)cc3nc1C)C2, the Percent Effect was 4.64%. With CC(C)n1ccnc1C1CCN(Cc2ccc(Cl)c(F)c2)CC1 the Percent Effect was 1.93%. With CC(C)c1ncc2c(n1)CN(Cc1ccc(C(N)=O)cc1)CC2 the Percent Effect was -25.7%. Work on COc1cccc2c1ccn2CCC(=O)NCCCC(=O)O yielded a Percent Effect of 1.22%. Work on CN(C(=O)c1ccccn1)c1nc2c(s1)CCc1c-2cnn1C yielded a Percent Effect of 11%. Cc1ccc2c(c1)OCCCC2NCc1nnc2n1CCCCC2 (stereo not given) gave a Percent Effect of -4.22%. CC(C)c1noc(CN2CCN(C(=O)c3ccccc3F)CC2)n1 was tested, and the Percent Effect was -4.45%. Molecule O=C(c1ccc[nH]1)N1CCC(c2nccn2Cc2ccncc2)CC1 has a Percent Effect of -1.71%. Work on O=S(=O)(Nc1cnn(C2CCOCC2)c1)c1ccc(F)c(F)c1 yielded a Percent Effect of -3.09%. Molecule CN(C)C(CNC(=O)c1cccc(-n2cnnn2)c1)c1ccccc1Cl (stereo not given) has a Percent Effect of 2.54%. Molecule CC(O)CN1CCN(C(=O)c2ccc(Br)o2)CC1 (stereo not given) has a Percent Effect of 17.9%. Molecule CC(NC1(CNC(=O)CC(C)(C)C)CCOCC1)c1ccccc1 (stereo not given) has a Percent Effect of 1.15%. Molecule CC(=O)N1CC(=O)N(c2ccccc2)CC12CCN(Cc1nccs1)C2 (stereo not given) has a Percent Effect of 3.41%. Work on CN(C)CC1CN(Cc2csc(C3CCCC3)n2)CCO1 (stereo not given) yielded a Percent Effect of -6.29%. Cc1cccc2nc(C(=O)N3CCC(Nc4cccnn4)CC3)cn12 showed a Percent Effect of 2.91%. With O=C(CCNc1ncccn1)N1CCCC(n2ccnc2)C1 (stereo not given) the Percent Effect was 7.8%. Work on CC(=O)N1CC(=O)N(c2cnn(C)c2)CC12CCN(CC1CC1)C2 (stereo not given) yielded a Percent Effect of 1.91%. COCCNC(=O)c1cc2c(s1)CCN2C(=O)c1ccccc1 was tested, and the Percent Effect was -16.6%.

Each molecule was assayed against Sialic acid-binding Ig-like lectin 9 (Homo sapiens) (UniProt Q9Y336) (assay: Hs-Siglec9 ALPHAscreen SOP 20170721). Conditions: 10 µM.
Sequence of Sialic acid-binding Ig-like lectin 9 (Homo sapiens) (Q9Y336 whole entry): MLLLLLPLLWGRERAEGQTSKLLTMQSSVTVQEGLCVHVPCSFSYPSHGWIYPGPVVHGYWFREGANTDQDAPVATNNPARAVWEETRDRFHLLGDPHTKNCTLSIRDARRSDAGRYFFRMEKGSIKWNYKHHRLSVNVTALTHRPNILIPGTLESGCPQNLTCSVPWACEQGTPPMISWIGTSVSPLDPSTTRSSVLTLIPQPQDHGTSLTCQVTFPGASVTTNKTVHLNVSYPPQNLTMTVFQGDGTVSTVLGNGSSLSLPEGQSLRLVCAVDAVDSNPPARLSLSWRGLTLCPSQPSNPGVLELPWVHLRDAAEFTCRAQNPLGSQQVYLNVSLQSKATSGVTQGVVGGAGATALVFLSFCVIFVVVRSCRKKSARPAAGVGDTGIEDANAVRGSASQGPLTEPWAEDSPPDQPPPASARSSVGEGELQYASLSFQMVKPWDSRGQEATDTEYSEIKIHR
Design: scale not given: direction of the effect not stated beside the values
For Cc1cccc2cc(CNCCCN3CCOCC3)c(=O)[nH]c12, the Percent Effect was 3.5%. CC(C)N(C)C(=O)C1=NOC2(CCN(C(=O)c3ccncc3)C2)C1 (stereo not given) was tested, and the Percent Effect was -1.1%. With Cc1cnn(CC(C)NCc2ccc(-n3cccn3)cc2)c1 (stereo not given) the Percent Effect was -4.21%. In the case of Cc1nc(C)n(C2CCCN(C(=O)Cc3cccnc3)C2)n1 (stereo not given), the Percent Effect was -1.07%. Molecule CN(C)C(=O)CN1CCCCC1c1nc(N)ncc1-c1cccc(F)c1 (stereo not given) has a Percent Effect of -10.4%. O=C(C1CC1)N1CCN(Cc2coc(-c3ccc(Cl)cc3)n2)CC1 showed a Percent Effect of 13.9%. Molecule CN(CCNC(=O)N1CCN(Cc2ccon2)CC1)C1CCCC1 has a Percent Effect of -0.946%. With c1csc(N2CCCN(Cc3nc(C4CC4)no3)CC2)n1 the Percent Effect was 9.22%. Work on N#Cc1ccc(C(=O)N2CC[C@H]3[C@@H]2CCC(=O)N3c2cccnc2)cc1 yielded a Percent Effect of -7.6%. In the case of Cc1nn(C)c(C)c1C1CCCN1C(=O)c1ccc(Cl)o1 (stereo not given), the Percent Effect was -6.5%. Cc1nccn1-c1cc(CNC(=O)c2ccccn2)ccn1 was tested, and the Percent Effect was 6.49%. O=C1COc2c(cccc2C(=O)N2CCCCC2Cn2cccn2)N1 (stereo not given) showed a Percent Effect of 5.65%. Cc1cc(C)n(CC2CCCN2CC(=O)N(C)C)n1 (stereo not given) showed a Percent Effect of 20%. CC(C)(C)C(=O)NCCc1ccn(-c2ccccc2)n1 gave a Percent Effect of 2.89%. For CC(C)C(NC(=O)NCCNc1ccccn1)c1cccs1 (stereo not given), the Percent Effect was 6.36%. Cc1ccc(CN2CCCC3(COCCN(Cc4c[nH]nn4)C3)C2)o1 (stereo not given) showed a Percent Effect of 8.61%. In the case of CCNC(c1ccc(OC)cc1)c1cccnc1 (stereo not given), the Percent Effect was 9.44%. With CCN(CC1CCCO1)C(=O)Nc1cc(OC)c(OC)cc1C (stereo not given) the Percent Effect was 12.7%. Cc1cc(C2CCCN2C(=O)c2cc3c(s2)CCC3)on1 (stereo not given) gave a Percent Effect of 3.1%. Molecule COc1ccccc1[C@@H]1CN(C(=O)c2csc(C)n2)C[C@H]1C(=O)O has a Percent Effect of -2.56%. CCc1ccc(CN2CCC3(CC2)CC(N2CCN(C)CC2)CO3)cc1 (stereo not given) was tested, and the Percent Effect was 5.26%. Work on Cc1ccc(C(=O)NC(C)CN2CCCC2=O)c(=O)[nH]1 (stereo not given) yielded a Percent Effect of 0.134%. CCc1nnc2n1CCN(C(=O)c1cc3ccc(F)cc3nc1C)C2 showed a Percent Effect of 3.18%. Molecule CC(C)n1ccnc1C1CCN(Cc2ccc(Cl)c(F)c2)CC1 has a Percent Effect of 15.3%. For CC(C)c1ncc2c(n1)CN(Cc1ccc(C(N)=O)cc1)CC2, the Percent Effect was -1.87%. Molecule COc1cccc2c1ccn2CCC(=O)NCCCC(=O)O has a Percent Effect of -4.11%. Molecule CN(C(=O)c1ccccn1)c1nc2c(s1)CCc1c-2cnn1C has a Percent Effect of -2.4%. With Cc1ccc2c(c1)OCCCC2NCc1nnc2n1CCCCC2 (stereo not given) the Percent Effect was 17.1%. In the case of CC(C)c1noc(CN2CCN(C(=O)c3ccccc3F)CC2)n1, the Percent Effect was 3.5%. O=C(c1ccc[nH]1)N1CCC(c2nccn2Cc2ccncc2)CC1 was tested, and the Percent Effect was 5.74%. O=S(=O)(Nc1cnn(C2CCOCC2)c1)c1ccc(F)c(F)c1 showed a Percent Effect of 9.32%. In the case of CN(C)C(CNC(=O)c1cccc(-n2cnnn2)c1)c1ccccc1Cl (stereo not given), the Percent Effect was -4.62%. Work on CC(O)CN1CCN(C(=O)c2ccc(Br)o2)CC1 (stereo not given) yielded a Percent Effect of -7.51%. CC(NC1(CNC(=O)CC(C)(C)C)CCOCC1)c1ccccc1 (stereo not given) showed a Percent Effect of 15.6%. CC(=O)N1CC(=O)N(c2ccccc2)CC12CCN(Cc1nccs1)C2 (stereo not given) showed a Percent Effect of -1.44%. Work on CN(C)CC1CN(Cc2csc(C3CCCC3)n2)CCO1 (stereo not given) yielded a Percent Effect of 9.69%. With Cc1cccc2nc(C(=O)N3CCC(Nc4cccnn4)CC3)cn12 the Percent Effect was 37.9%. O=C(CCNc1ncccn1)N1CCCC(n2ccnc2)C1 (stereo not given) showed a Percent Effect of -0.356%. Work on CC(=O)N1CC(=O)N(c2cnn(C)c2)CC12CCN(CC1CC1)C2 (stereo not given) yielded a Percent Effect of 0.306%. COCCNC(=O)c1cc2c(s1)CCN2C(=O)c1ccccc1 was tested, and the Percent Effect was 4.96%.
